{"source": "PubChem BioAssay AID1851", "about": "(National Center for Advancing Translational Sciences (NCATS), 2009)", "note": "About 5,700 (36%) of roughly 16,000 compounds were called active. Roughly 24% stayed inconclusive and do not appear here. This is one part of the list. Unmarked numbers belong to inactive results. The call rests on the fitted dose curve; in most records, active means well fitted curve in the direction sought with a large enough effect; inconclusive means small, poorly fitted or top-dose-only effect, or effect the other way; inactive means no such curve, though single readings can be large or run the other way. On the % scale 0 is the no-effect control and ±100 the full control effect."}
{"biological_target": "Cytochrome P450 1A2 (Homo sapiens) (UniProt P05177)", "sequence (P05177 whole entry, looked up)": "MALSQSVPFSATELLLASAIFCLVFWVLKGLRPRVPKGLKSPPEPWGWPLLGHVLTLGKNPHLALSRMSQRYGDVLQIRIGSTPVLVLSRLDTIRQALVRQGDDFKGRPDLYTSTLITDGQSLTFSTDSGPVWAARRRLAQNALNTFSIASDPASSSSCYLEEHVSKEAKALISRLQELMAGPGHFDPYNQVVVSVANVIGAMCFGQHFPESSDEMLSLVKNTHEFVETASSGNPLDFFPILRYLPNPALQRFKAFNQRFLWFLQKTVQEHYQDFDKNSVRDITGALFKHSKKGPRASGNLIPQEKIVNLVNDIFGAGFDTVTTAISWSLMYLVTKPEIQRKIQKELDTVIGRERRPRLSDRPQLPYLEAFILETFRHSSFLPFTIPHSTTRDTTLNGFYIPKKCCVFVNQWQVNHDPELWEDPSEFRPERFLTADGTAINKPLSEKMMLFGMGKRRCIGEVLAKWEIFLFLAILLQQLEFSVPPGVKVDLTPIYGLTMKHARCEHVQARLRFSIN", "experiment": "Cytochrome panel assay with activity outcomes", "settings": "recombinant CYP, pro-luciferin dealkylation, luminescence, p450-cyp1a2; series mostly up to 57.1 µM"}
{"compound": "CCOC(=O)CSc1n[nH]c(NC(=O)c2cccc(C)c2)n1", "AC50": "15.8 µM (active)"}
{"compound": "N#Cc1cccc(NC(=O)N2CCC3(CC2)CCN(C(=O)c2csnn2)CC3)c1", "AC50": "inactive"}
{"compound": "O=C(c1cccc(C(F)(F)F)c1)N1CCC(O)(CS(=O)(=O)Cc2ccccc2)CC1", "AC50": "inactive"}
{"compound": "Cc1ccc(C(=O)N/N=C/c2nc3ccccc3n2C)cc1", "AC50": "7.08 µM (active)"}
{"compound": "Cc1cccc(C)c1NC(=O)C(NC=O)c1ccccc1Cl", "note": "(configuration not stated)", "AC50": "inactive"}
{"compound": "COCCNC(=O)CCCCCn1c(=S)[nH]c2ccccc2c1=O", "AC50": "14.1 µM (active)"}
{"compound": "Cc1ccc(S(=O)(=O)NCC2CCC(C(=O)O)CC2)cc1", "note": "(configuration not stated)", "AC50": "inactive"}
{"compound": "C/C(CCN1CCCCc2nc(C)c(C)cc21)=N\\O[C@@H](C)CN1CCCc2nc(C)c(C)cc21", "activity, negative = inhibition": "-40.3% [at 11.4 µM]"}
{"compound": "CCOC(=O)[C@@]12C[C@@H]1/C(=N/O)c1ccccc1O2", "AC50": "3.98 µM (active)"}
{"compound": "CCCn1nnnc1-c1cc(Cl)cc(Cl)c1", "AC50": "2.82 µM (active)"}
{"compound": "COc1ccc(COC(=O)N/N=C2/C[C@@H](O)[C@@H](O)[C@@H]3[C@@H]4C(=O)N(C(C)(C)C)C(=O)[C@H]4CC[C@@H]23)cc1", "activity, negative = inhibition": "-55.1% [at 11.4 µM]"}
{"compound": "CCn1cc(C(=O)O)c(=O)c2cnc(N3CCNCC3)nc21", "AC50": "inactive"}
{"compound": "C=CCNC(=O)c1csc(-c2ccccc2)n1", "AC50": "0.631 µM (active)"}
{"compound": "COc1ccc(Oc2c(C=O)c3ccccc3n2C)cc1", "AC50": "14.1 µM (active)"}
{"compound": "O=Nc1c(-c2c(O)[nH]c3ccccc23)[nH]c2ccccc12", "AC50": "0.0316 µM (active)"}
{"compound": "COC(=O)CNC(=O)CCCCC(=O)NCC(=O)OC", "AC50": "inactive"}
{"compound": "O=C(N/C(=C\\c1cccnc1)C(=O)N1CCOCC1)c1cccc(Br)c1", "AC50": "inactive"}
{"compound": "O=C1[C@@H]2[C@H]3[C@H](O)[C@H](O)C/C(=N/OCc4ccccc4)[C@H]3CC[C@H]2C(=O)N1c1ccc(F)cc1F", "activity, negative = inhibition": "-0.404% [at 11.4 µM]"}
{"compound": "CCn1c(SCc2ccc(C)cc2)nnc1-c1nn(-c2ccccc2)ccc1=O", "AC50": "inactive"}
{"compound": "O=[N+]([O-])c1cc2c(cc1C=Nc1ccccc1)OCO2", "AC50": "2.82 µM (active)"}
{"compound": "O=C(CSc1nc2ccccc2s1)N1c2ccccc2Sc2ccccc21", "AC50": "0.708 µM (active)"}
{"compound": "Cc1ccc(-c2nc(-c3nccc4ccccc34)oc2-c2ccccc2)cc1", "AC50": "2.51 µM (active)"}
{"compound": "C[N+](C)(C)c1ccc([C@H](N)C(=O)O)cc1", "activity, negative = inhibition": "-19.7% [at 11.4 µM]"}
{"compound": "Cc1ccc(OCC(=O)Nn2cnc3ccccc32)cc1", "AC50": "6.31 µM (active)"}
{"compound": "CC(C)Oc1ccc(N2CC(C(=O)OCC(=O)NCc3ccccc3)CC2=O)cc1", "note": "(configuration not stated)", "AC50": "inactive"}
{"compound": "O=C(c1ccccc1)N1CCSC1=S", "AC50": "14.1 µM (active)"}
{"compound": "O[C@H](CNc1ccccn1)c1ccccc1", "activity, negative = inhibition": "-29.6% [at 11.4 µM]"}
{"compound": "CC(C)c1cc(C(F)(F)F)nc(NNc2nc(C(C)C)cc(C(F)(F)F)n2)n1", "activity, negative = inhibition": "-41.5% [at 11.4 µM]"}
{"compound": "CC(=O)N/N=C/c1cc([N+](=O)[O-])ccc1OCCOc1ccccc1", "AC50": "inactive"}
{"compound": "CCOc1ccccc1/C=C(\\C#N)C(N)=O", "AC50": "2 µM (active)"}
{"compound": "CC[C@]1(O)C[C@@H]2CN(CCc3c([nH]c4ccccc34)[C@](C(=O)OC)(c3cc4c(cc3OC)N(C)[C@H]3[C@](O)(C(=O)OC)[C@@H](C(=O)OC)[C@@]5(CC)C=CCN6CC[C@@]43[C@@H]65)C2)C1", "AC50": "inactive"}
{"compound": "CC(C)NC(=O)CC(=O)N/N=C/c1ccc(F)cc1", "AC50": "15.8 µM (active)"}
{"compound": "Oc1cc(O)cc(/C=C\\c2ccc(O)c(O)c2)c1", "AC50": "5.01 µM (active)"}
{"compound": "CCOC(=O)/C(C(N)=NCCCO)=C(/O)c1ccccc1", "AC50": "inactive"}
{"compound": "O=C(NNC(=O)C1CCN(S(=O)(=O)c2ccc(Cl)cc2)CC1)c1ccc(Cl)cc1", "AC50": "inactive"}
{"compound": "O=C1c2ccccc2CC[C@H]1CNCCc1ccc(O)cc1", "AC50": "20 µM (active)"}
{"compound": "C=CCN1C(=CCO)[C@H]2C[C@H]3[C@@H]1CC[C@@]31c3ccccc3N3C=C4[C@@H]5N(/C=C/2[C@H]31)c1ccccc1[C@]51CC[C@H]2[C@H]1C[C@@H]4/C(=C/CO)N2CC=C", "AC50": "inactive"}
{"compound": "COc1cccc([C@H](O)Cn2cc(-c3ccc(CON=C(C)C)cc3)nn2)c1", "activity, negative = inhibition": "-9.27% [at 11.4 µM]"}
{"compound": "CCOC(=O)C1=C(c2ccccc2)N=c2s/c(=C\\c3ccco3)c(=O)n2C1c1cccs1", "note": "(configuration not stated)", "AC50": "6.31 µM (active)"}
{"compound": "NC(=S)Nc1ccc(Oc2ccc(NC(N)=S)cc2)cc1", "AC50": "inactive"}
{"compound": "CCCc1nn2c(=O)c(C(c3ccc(C)cc3)c3c(O)nc4sc(CCC)nn4c3=O)c(O)nc2s1", "AC50": "inactive"}
{"compound": "Cc1ccc(N2C(=O)c3n[nH]c(C)c3C2c2ccccn2)cc1", "note": "(configuration not stated)", "AC50": "inactive"}
{"compound": "Cc1ccccc1OCC(=O)OC1CCN(C)CC1", "AC50": "inactive"}
{"compound": "CN(C)S(=O)(=O)Oc1ccsc1C(=O)Nc1ccc(Cl)cc1", "AC50": "0.891 µM (active)"}
{"compound": "NCC(=O)Nc1ccc(Cl)cc1C(=O)c1ccc[nH]1", "AC50": "3.16 µM (active)"}
{"compound": "CC(C)(C)OC(=O)N1CCCC1C(=O)NCCc1ccccc1", "note": "(configuration not stated)", "AC50": "inactive"}
{"compound": "O=C(c1cc(Cl)c(=O)n(Cc2ccc(Cl)cc2)c1)N1CCOCC1", "AC50": "inactive"}
{"compound": "O=C(Nc1nccs1)C1Cc2ccccc2CN1S(=O)(=O)c1ccc(F)cc1", "note": "(configuration not stated)", "AC50": "2.24 µM (active)"}
{"compound": "C=C1C(=O)C=C2CN(C(=O)c3ccccc3)[C@@](Cc3ccc(OC)cc3)(C(=O)OC)[C@@H]12", "AC50": "15.8 µM (active)"}
{"compound": "Cc1ccc2[nH]c(=O)c(NC(N)=S)nc2c1", "AC50": "4.47 µM (active)"}
{"compound": "NCc1ccccc1CC(=O)N[C@@H]1C(=O)N2C(C(=O)O)=C(CSc3nnnn3CC(=O)O)CS[C@@H]12", "AC50": "inactive"}
{"compound": "CCOc1c2ccc(C(=O)NCc3ccco3)cc2nn1CC", "AC50": "2.51 µM (active)"}
{"compound": "O=C1C2C3C=CC(C3)C2C(=O)N1/N=C/c1cn(Cc2ccccc2)c2ccccc12", "note": "(configuration not stated)", "AC50": "15.8 µM (active)"}
{"compound": "O=S(=O)(NCc1cc(-c2ccccc2Cl)no1)c1ccccc1", "AC50": "7.08 µM (active)"}
{"compound": "Cc1c(/C=N/NC(=O)c2ccc3c(c2)OCO3)cnn1C", "AC50": "14.1 µM (active)"}
{"compound": "COc1ccc(/C=C(/C#N)C(=O)NC2CCCCC2)cc1Br", "AC50": "inactive"}
{"compound": "N=C(N)N1CCc2ccccc2C1", "activity, negative = inhibition": "-6.45% [at 25.6 µM]"}
{"compound": "Cc1cc(NS(=O)(=O)c2ccc(NC(=O)CN3C(=O)c4ccccc4C3=O)cc2)nc(C)n1", "AC50": "inactive"}
{"compound": "COc1ccc(-n2c(CNc3ccc(C)cc3)nnc2SCC(=O)Nc2nc(-c3ccccc3)cs2)cc1", "AC50": "inactive"}
{"compound": "CCOc1cccc(/C(O)=C2/C(=O)C(=O)N(Cc3cccnc3)C2c2ccco2)c1", "note": "(configuration not stated)", "AC50": "inactive"}
{"compound": "CCOC(=O)Cc1csc(NS(=O)(=O)c2ccccc2)n1", "AC50": "inactive"}
{"compound": "COc1cccc(NC(=O)CSc2nc3c(c(-c4ccco4)c2C#N)CCCC3)c1", "AC50": "inactive"}
{"compound": "CCOc1ccc(NC(=O)CSc2nc(C)c3c(c2C#N)CCCC3)cc1", "AC50": "2 µM (active)"}
{"compound": "COc1cccc([C@@H]2Oc3ccc(OC)cc3/C(=N/OC[C@@H](O)COCc3ccco3)[C@@H]2O)c1", "activity, negative = inhibition": "-3.42% [at 11.4 µM]"}
{"compound": "COC(=O)C1=C(C)[C@@H](O)[C@@H](C)[C@H](c2c(OC)c(OC)c(C)c(OC)c2OC)O1", "activity, negative = inhibition": "-10.1% [at 11.4 µM]"}
{"compound": "CC(=O)OC[C@@H]1O[C@H](CCO/N=C\\[C@@H](C)[C@H](OCc2ccccc2)C(C)C)C=C[C@@H]1OC(C)=O", "activity, negative = inhibition": "9.09% [at 11.4 µM]"}
{"compound": "Oc1ccc(OCc2ccccc2)cc1", "AC50": "1.58 µM (active)"}
{"compound": "Cc1nc(SCC(=O)Nc2c(C)n(C)n(-c3ccccc3)c2=O)nc(C)c1C", "AC50": "inactive"}
{"compound": "O=C(O)[C@H](Cc1cc(I)c(O)c(I)c1)C1CCCCC1", "activity, negative = inhibition": "-8.77% [at 2.29 µM]"}
{"compound": "N=C(N)c1ccccc1", "AC50": "inactive"}
{"compound": "Clc1cnccn1", "AC50": "inactive"}
{"compound": "CCCCNCCOCCSc1ccc(Cl)cc1", "AC50": "12.6 µM (active)"}
{"compound": "Cc1ccc(/C(N)=N/OC(=O)Cc2cccs2)cc1", "AC50": "15.8 µM (active)"}
{"compound": "COCCn1c(=O)c(-c2cccs2)nc2cnc(N3CCN(C)CC3)nc21", "AC50": "15.8 µM (active)"}
{"compound": "CC(C)NC(=O)N1CC[C@@]2(CCCN(C(=O)c3cccn3C)C2)C1", "AC50": "inactive"}
{"compound": "CO[C@@H]1COC(=O)[C@@H](C)NC(=O)C/C=C\\[C@@H](C)[C@H](NS(=O)(=O)c2ccc(C)cc2)COC(=O)[C@H](C)NC(=O)C/C=C\\[C@H]1C", "activity, negative = inhibition": "1.37% [at 11.4 µM]"}
{"compound": "CN(C)Cc1ccc(-c2cc3onc(-c4ccccc4)c3c(=O)n2C)cc1", "activity, negative = inhibition": "-13.3% [at 11.4 µM]"}
{"compound": "CO[C@@H]1COC(=O)[C@H]2CCCN2C(=O)[C@@H](C)COC(=O)[C@H](COCc2ccccc2)NC(=O)C/C=C\\[C@H]1C", "activity, negative = inhibition": "-3.84% [at 11.4 µM]"}
{"compound": "CCn1c(SCC(=O)Nc2sc3c(c2C#N)CCC(C(C)(C)C)C3)nnc1-c1ccco1", "note": "(configuration not stated)", "AC50": "inactive"}
{"compound": "CCCN(CCC)CCCNS(=O)(=O)c1cc(Br)cc2c1N(C(C)=O)CC2", "AC50": "inactive"}
{"compound": "Cc1cccc(C)c1NC(=O)c1cc2c(=O)c3ccccc3oc2nc1C(F)(F)F", "AC50": "inactive"}
{"compound": "O=C1CC(c2ccc3c(c2)OCO3)CN1", "note": "(configuration not stated)", "AC50": "12.6 µM (active)"}
{"compound": "COc1ccc(NC(=O)C23CC4CC(C2)CC(n2cnc(Br)n2)(C4)C3)c(C)c1", "AC50": "inactive"}
{"compound": "O=C(Nc1ccccc1N1CCOCC1)c1ccc([N+](=O)[O-])cc1", "AC50": "inactive"}
{"compound": "NC1=NC(=O)/C(=C/c2cccs2)S1", "AC50": "1.41 µM (active)"}
{"compound": "O=C(c1ccco1)N(CCC(c1ccccc1)c1ccco1)Cc1ccco1", "note": "(configuration not stated)", "AC50": "14.1 µM (active)"}
{"compound": "Cc1cccc(NC(=S)N(CCc2nc3cc(C)c(C)cc3[nH]2)Cc2cccnc2)c1", "AC50": "14.1 µM (active)"}
{"compound": "Cc1cccc(C(=O)c2ccccc2C(=O)O)c1O", "AC50": "inactive"}
{"compound": "COCCn1c(=O)c(-c2ccc(F)cc2)nc2cnc(N(C)C)nc21", "AC50": "2 µM (active)"}
{"compound": "COc1ccccc1CNc1ccnc(-c2c(C)noc2C)n1", "AC50": "0.398 µM (active)"}
{"compound": "CC(C)COP(=O)(OCC(C)C)C(O)c1ccccc1F", "note": "(configuration not stated)", "AC50": "inactive"}
{"compound": "c1csc(CNc2cc(-c3ccoc3)ncn2)c1", "AC50": "2 µM (active)"}
{"compound": "CN(C)CCOC(=O)[C@@H](c1ccccc1)C1(O)CCCC1", "AC50": "inactive"}
{"compound": "COCCn1c(=O)c(-c2ccc(OC)cc2)nc2cnc(N3CCNCC3)nc21", "AC50": "6.31 µM (active)"}
{"compound": "COc1ccccc1CCn1c(=O)c(-c2cccc(Cl)c2)nc2cncnc21", "AC50": "0.316 µM (active)"}
{"compound": "O=C1C2ON(c3ccccc3)C(c3ccncc3)C2C(=O)N1c1ccccc1", "note": "(configuration not stated)", "AC50": "inactive"}
{"compound": "CCOc1c2ccc(C(=O)NCCc3cccs3)cc2nn1CC", "AC50": "8.91 µM (active)"}
